# According to PubChem BioAssay (NCI):
# About 83,000 compounds went through this panel and 20% of them were active in at least one assay; those are over-represented in the sample as a whole.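 For each line, cells grew in 96-well plates with the test compound present at a single concentration for 48 hours.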 Values without a mark were called inactive. Active and inactive are the calls of the source.
# Tested on: HCT-116 colon
# Assay: NCI-60 one-dose screen, 48 h (100 = growth as untreated, 0 = no growth, -100 = all killed)
# Settings: 10 µM
# Method: Growth inhibition of the HCT-116 human tumor cell line is measured as a screen for anti-cancer activity. Cells are grown in 96 well plates and exposed to the test compound for 48 hours. Compounds are tested at a single concentration, which is 10^-5 M for most compounds. The reported endpoint is percent growth (GI% or GIPRCNT), where numbers from 0 - 100% represent growth inhibition, and numbers from -100% - 0 represent cell death. For example, a value of 40 represents 60% growth inhibition. A value of 0 means no net growth occurred over the course of the experiment. A value of -40 indicates 40% of cells at the beginning of the experiment died by the end of the experiment. A value of -100 means all cells are dead at the end of the experiment.
# NCI-60 Human Tumor Cell Lines Screen was performed using the standard one-dose NCI protocol, which is described in more detail at https://dtp.cancer.gov/discovery_development/nci-60/default.htm.
# Compounds with GIPRCNT values below 10 were considered active. Activity score was based on GIPRCNT using the following formula: […]
# Score is 0 for GIPRCNT values of 100 or above, 50 for GIPRCNT values of 0, and 100 for GIPRCNT values of -100.
row,Compound,growth
1,COS(=O)(=O)c1ccc(Br)cc1,93.9%
2,CC(=O)c1ccc(C)c(N)c1,94.2%
3,COc1cccc(O)c1O,98.6%
4,c1ccc(/C(=N\N=C(/c2ccccc2)c2cccs2)c2cccs2)cc1,91.9%
5,CCn1c(=O)n(C)c2c(=O)n(C)c(=O)n(C)c21,109%
6,Oc1ccc(Cc2ccccc2)c2cccnc12,7.1% (active)
7,COc1cc(C(=O)NC(=S)Nc2ccc3ccccc3c2)cc(OC)c1OC,104%
8,O=[N+]([O-])c1ccc(CO)cc1,101%
9,CCOC(=O)CCCC(=O)OCC,97.9%
10,Cc1ccc(C(=O)NC2c3ccccc3Oc3ccccc32)cc1,30.3%
11,CCOc1ccc(Br)cc1/C=N\N=C\c1cc(Br)ccc1OCC,97.8%
12,Clc1ccc(-c2nnc(-c3cccc4ccccc34)o2)cc1,93.9%
13,O=C1Cc2cc(O)ccc2O1,101%
14,COc1ccc2c(NCCCCCCCCNc3c4ccccc4nc4cc(OC)ccc34)c3ccccc3nc2c1,-100% (active)
15,OCC(O)C(O)C(O)C(O)/C=N/O (stereo not given),91.3%
16,COc1cc(C(N)=O)cc(OC)c1OC,105%
17,c1cc2cccc3c4cccc5cccc(c(c1)c23)c54,103%
18,CC(=O)Cc1ccc(-c2ccccc2)cc1,103%
19,N#CCc1ccc([N+](=O)[O-])cc1,109%
20,CCOC(=O)c1[nH]c(C)c(C(=O)O)c1C,116%

row,Compound,growth
1,COc1ccccc1NC(=O)c1cc2cc(Br)ccc2cc1O,3.77% (active)
2,CC(C)CCOC(=O)c1ccccc1,103%
3,CC(O)COc1ccc(-c2ccccc2)cc1 (stereo not given),97.7%
4,COc1ccc(C)cc1OC,105%
5,CCOC(=O)c1[nH]c(C)c(C(C)=O)c1C,90.4%
6,O=C(O)CCC(NC(=O)OCc1ccccc1)C(=O)O (stereo not given),111%
7,CC1(C(N)=O)CCC(C(=O)O)C1(C)C (stereo not given),99.7%
8,O=C(O)C(c1ccccc1)C(O)c1ccccc1 (stereo not given),105%
9,C=CC[N+](C)(C)C,104%
10,C[C@@H](c1ccccc1)[C@@H](C(=O)O)c1ccccc1,102%
11,CCc1nn(Cc2ccccc2)c2nc(C)c(CCc3ccccc3)c(Cl)c12,81.2%
12,Nc1nc(N)c(N=Nc2ccc(C(=O)O)cc2)c(N)n1,95.4%
13,O=C(c1ccccc1)C1CCC1,106%
14,NC(=O)N/N=C\c1ccco1,101%
15,CCc1ccc(/C(C#N)=C/C=C/c2ccccc2)cc1,33.5%
16,CSC(=N\N=C\c1ccc(N(C)C)cc1)/N=C/N(C)C,102%
17,COc1cc(/C=N\Nc2ccccc2)ccc1OC(=O)c1ccccc1,71.3%
18,Cc1cc(NC(=O)CSCC(=O)O)no1,101%
19,Cc1ccc(C(=O)N/N=C/c2ccc3c(c2)OCO3)cc1,92.4%
20,COC(=O)c1cc(-c2ccc(Cl)c(Cl)c2)[nH]c(=O)c1C#N,97.2%
